The values below come from PMC9911399, “Two distinct binding modes provide the RNA-binding protein RbFox with extraordinary sequence specificity”.

Residue numbers refer to the chain shown, from its start. Over roughly 16,000 sequences, “ka relative to ugcaugu” has its median near 0.0091; the highest 2% begin near 0.032. Shown is part of a subset that was picked to be rich in the highest values.

The labels stand for the following.
B1: UCCGGCA (DNA:RNA)
RNA: GGGAGACCGGAAUUCAGAUUGUCCUCCGGCAUUAAAUCCCGUCGUAGCCACCA
DNA 1: CAATCTGAATTCCGGTCTCCC
DNA 2: TGGTGGCTACGACGGGATT
B2: ACUUCCC (DNA:RNA)
RNA: B1 RNA with U25A, C27U, G28U, G29C, A31C
DNA 1: CAATCTGAATTCCGGTCTCCC
DNA 2: TGGTGGCTACGACGGGATT
B3: ACGCCGU (DNA:RNA)
RNA: B1 RNA with U25A, C27G, G28C, G29C, C30G, A31U
DNA 1: CAATCTGAATTCCGGTCTCCC
DNA 2: TGGTGGCTACGACGGGATT
B4: UGCCAAA (DNA:RNA)
RNA: B1 RNA with C26G, G28C, G29A, C30A
DNA 1: CAATCTGAATTCCGGTCTCCC
DNA 2: TGGTGGCTACGACGGGATT
B5: GAGCACC (DNA:RNA)
RNA: B1 RNA with U25G, C26A, C27G, G28C, G29A, A31C
DNA 1: CAATCTGAATTCCGGTCTCCC
DNA 2: TGGTGGCTACGACGGGATT
B6: GAGCAUC (DNA:RNA)
RNA: GGGAGACCGGAAUUCAGAUUGUCCGAGCAUCUUAAAUCCCGUCGUAGCCACCA
DNA 1: CAATCTGAATTCCGGTCTCCC
DNA 2: TGGTGGCTACGACGGGATT
B7: GAGCAUG (DNA:RNA)
RNA: B6 RNA with C31G
DNA 1: CAATCTGAATTCCGGTCTCCC
DNA 2: TGGTGGCTACGACGGGATT
B8: GAGCAGA (DNA:RNA)
RNA: B6 RNA with U30G, C31A
DNA 1: CAATCTGAATTCCGGTCTCCC
DNA 2: TGGTGGCTACGACGGGATT
B9: GAGCACG (DNA:RNA)
RNA: B6 RNA with U30C, C31G
DNA 1: CAATCTGAATTCCGGTCTCCC
DNA 2: TGGTGGCTACGACGGGATT
B10: GAGAGCA (DNA:RNA)
RNA: B6 RNA with C28A, A29G, U30C, C31A
DNA 1: CAATCTGAATTCCGGTCTCCC
DNA 2: TGGTGGCTACGACGGGATT

The experiment addresses T1, RBFOX1 RRM (Homo sapiens, UniProt Q9NWB1 109-208).
T1 sequence: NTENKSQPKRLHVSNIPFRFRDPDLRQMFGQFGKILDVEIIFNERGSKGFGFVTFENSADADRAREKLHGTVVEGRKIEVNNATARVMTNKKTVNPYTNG
Nature of the experiment: EMSA; HiTS-Eq, 1 nM pool, 10 min; buffer printed only for the single-RNA assays: 10 mM Tris pH 7.5, 150 mM NaCl, 3.4 mM EDTA, 0.001% NP-40, 30 C. As to conditions: tags: His6 N-terminal (pET28a); label: 5' 32P. The method in brief:
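Purified RbFox RRM, wild type or mutant, was incubated for 10 min in 50 µL with 1 nM of a 5′-radiolabelled RNA pool carrying 7 randomized nucleotides, whose flanks were annealed to DNA oligonucleotides, over a series of increasing protein concentrations. Unbound RNA was resolved on 8% native PAGE, cut out, reverse-transcribed, barcoded by PCR and sequenced on an Illumina HiSeq 2500. Relative association constants were derived from changes in read counts for each RNA species versus the control reaction and normalised to the cognate motif.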
A general note: In EMSA bound probe runs differently from free probe, usually more slowly.
B1: the binding signal is 0.0141 KA relative to UGCAUGU.

For B2, the binding signal was 0.00296 KA relative to UGCAUGU. As to B3, the binding signal is 0.00555 KA relative to UGCAUGU. The value for B4 was 0.0103 KA relative to UGCAUGU. In the case of B5, the binding signal is 0.00895 KA relative to UGCAUGU. In the case of B6, the binding signal was 0.018 KA relative to UGCAUGU.

With B7, the binding signal is 0.713 KA relative to UGCAUGU. Regarding B8, the binding signal is 0.0147 KA relative to UGCAUGU.

Turning to B9, the binding signal is 0.0394 KA relative to UGCAUGU. B10: the binding signal was 0.0187 KA relative to UGCAUGU.
